According to PubChem BioAssay AID1159580 (chemical genetic matrix, 2015):
Screen size: about 5,500 compounds; about 2,000 (36%) were called active. Roughly 18% stayed inconclusive and do not appear here. Rule as the data show it: active = normalized growth mostly below about 0.91 (no sharp cut-off); inconclusive = no clear call, values can overlap the other calls; inactive = mostly above about 0.92. Some of the results follow.

Experiment: chemical genetic growth profiling, strain panel (AID 1159580);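 also: tested at 20 µM; growth read once vehicle control cultures reached saturation at 30 °C; 1 = growth at the plate median or of vehicle wells; lower values mean less growth of the strain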
Details: S. cerevisiae deletion strains, growth OD

Measured: normalized growth

Clc1ccc(-c2csc(Nc3ccccc3)n2)s1
inactive: locus YAR019C, strain CDC15, stronger effect = lower value 0.933 | locus YBL105C, strain PKC1, stronger effect = lower value 0.933 | locus YBR135W, strain CKS1, stronger effect = lower value 0.929 | locus YBR136W, strain MEC1, stronger effect = lower value 0.923 | locus YBR160W, strain CDC28, stronger effect = lower value 0.925 | locus YDL017W, strain CDC7, stronger effect = lower value 0.928 | locus YDL028C, strain MPS1, stronger effect = lower value 0.936 | locus YDL101C, strain DUN1, stronger effect = lower value 0.943 | locus YDL108W, strain KIN28, stronger effect = lower value 0.926 | locus YDL132W, strain cdc53, stronger effect = lower value 0.94 | locus YDR052C, strain DBF4, stronger effect = lower value 0.933 | locus YDR054C, strain cdc34, stronger effect = lower value 0.907 | locus YDR226W, strain ADK1, stronger effect = lower value 0.936 | locus YFL009W, strain cdc4, stronger effect = lower value 0.929 | locus YFL029C, strain CAK1, stronger effect = lower value 0.923 | locus YFR003C, strain YPI1, stronger effect = lower value 0.933 | locus YFR028C, strain CDC14, stronger effect = lower value 0.926 | locus YIL147C, strain SLN1, stronger effect = lower value 0.932 | locus YJR016C, strain ILV3, stronger effect = lower value 0.925 | locus YKL193C, strain SDS22, stronger effect = lower value 0.921 | locus YMR001C, strain CDC5, stronger effect = lower value 0.925 | locus YMR277W, strain FCP1, stronger effect = lower value 0.921 | locus YNL006W, strain LST8, stronger effect = lower value 0.932 | locus YNL161W, strain CBK1, stronger effect = lower value 0.923 | locus YNL207W, strain RIO2, stronger effect = lower value 0.915 | locus YNL222W, strain SSU72, stronger effect = lower value 0.931 | locus YOL078W, strain AVO1, stronger effect = lower value 0.926 | locus YOR329C, strain SCD5, stronger effect = lower value 0.922 | locus YPL209C, strain IPL1, stronger effect = lower value 0.915 | locus YPR025C, strain CCL1, stronger effect = lower value 0.926 | locus YPR106W, strain ISR1, stronger effect = lower value 0.906 | locus YPR111W, strain DBF20, stronger effect = lower value 0.917 | strain NNK1, stronger effect = lower value 0.916 | strain TSCII, stronger effect = lower value 0.92
active: locus YDL214C, strain PRR2, stronger effect = lower value 0.382 | locus YDR477W, strain SNF1, stronger effect = lower value 0.24 | locus YER123W, strain YCK3, stronger effect = lower value 0.354 | locus YER133W, strain GLC7, stronger effect = lower value 0.363 | locus YFR019W, strain FAB1, stronger effect = lower value 0.593 | locus YGR040W, strain KSS1, stronger effect = lower value 0.311 | locus YGR052W, strain FMP48, stronger effect = lower value 0.203 | locus YGR092W, strain DBF2, stronger effect = lower value 0.33 | locus YHR030C, strain SLT2, stronger effect = lower value 0.146 | locus YHR079C, strain IRE1, stronger effect = lower value 0.452 | locus YHR082C, strain KSP1, stronger effect = lower value 0.23 | locus YHR205W, strain SCH9, stronger effect = lower value 0.273 | locus YJL095W, strain BCK1, stronger effect = lower value 0.224 | locus YJL157C, strain FAR1, stronger effect = lower value 0.434 | locus YJR066W, strain TOR1 (second series), stronger effect = lower value 0.471 | locus YJR066W, strain TOR1, stronger effect = lower value 0.276 | locus YKL048C, strain ELM1, stronger effect = lower value 0.771 | locus YKL067W, strain YNK1, stronger effect = lower value 0.521 | locus YKL101W, strain HSL1, stronger effect = lower value 0.451 | locus YKL203C, strain TOR2, stronger effect = lower value 0.385 | locus YLR113W, strain HOG1, stronger effect = lower value 0.216 | locus YLR133W, strain CKI1, stronger effect = lower value 0.39 | locus YLR403W, strain SFP1, stronger effect = lower value 0.332 | locus YML070W, strain DAK1, stronger effect = lower value 0.408 | locus YMR205C, strain PFK2 (second series), stronger effect = lower value 0.578 | locus YNL020C, strain ARK1, stronger effect = lower value 0.419 | locus YNL183C, strain NPR1, stronger effect = lower value 0.148 | locus YNL307C, strain MCK1 (second series), stronger effect = lower value 0.28 | locus YOL136C, strain PFK27, stronger effect = lower value 0.453 | locus YOR061W, strain CKA2, stronger effect = lower value 0.414 | locus YOR119C, strain RIO1, stronger effect = lower value 0.409 | locus YOR231W, strain MKK1, stronger effect = lower value 0.435 | locus YPL031C, strain PHO85, stronger effect = lower value 0.295 | locus YPL153C, strain RAD53, stronger effect = lower value 0.438 | locus YPL204W, strain HRR25, stronger effect = lower value 0.435 | locus YPL256C, strain CLN2, stronger effect = lower value 0.289
